# The whole screen tested about 190,000 compounds, of which about 930 (0.49%) were called active. The list shows a part of the results. Measured potencies and affinities stand elsewhere. Values without a mark were called inactive.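 The calls were made as follows: active = z-score of insulin promoter reporter brightness in nuclei below -3 at 5 µM, with at least 500 cells counted; inconclusive = wells with under 500 cells, flagged as toxic or sparse; inactive = the rest.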
# Assay: insulin promoter down-regulators in MIN6 cells, imaging, high-content screening, mouse beta cells (AID 1628)
# Conditions: MIN6 insulin promoter GFP reporter, at 5 µM, stronger effect = lower value
row,SMILES,z-score
1,CC(C)/C=C1\CC/C(=C\c2ccc(N(C)C)cc2)C1=O,3.08
2,CCN1C(=O)/C(=C/C=C2\N(CC)c3cc(S(=O)(=O)N(C)C)ccc3N2c2ccccc2)SC1=S,13.2
3,COc1ccc(CN2C(=O)/C(=C/c3ccc(-c4ccc(Cl)c(C(=O)O)c4)o3)SC2=S)cc1,5.56
4,O=C(O)c1ccccc1NN=C1CCCCC1,-4.39 (active)
5,N#C/C(=C\c1ccc(N2CCOCC2)o1)C(=O)NCCc1ccccc1,4.72
6,Cn1c(=O)n(Cc2ccccc2F)c(=O)c2c1nc1n2CCN1Cc1ccco1,2.8
7,COc1cc(NC(=O)CN(C)Cc2ccc(OC(F)F)cc2)c(C)cc1[N+](=O)[O-],-4.52 (active)
8,CC(=O)c1sc2nc(-c3cccs3)cc(C(F)(F)F)c2c1N,14.9
9,COc1cc(C)c(Cl)cc1S(=O)(=O)NCc1ccncc1,-4.94 (active)
10,CCCCCOC(=O)C1=C(C)Nc2nnnn2C1c1ccc(OC)c(OC)c1OC (stereo unspecified),3.26
11,O=C(Nc1ccc(F)cc1)NC1CCN(Cc2ccccc2)CC1,-3.27 (active)
12,CCOc1ccccc1OCCCCCc1c(C)n[nH]c1C,-3.04 (active)
13,CC(C)NC(=O)N1CCN(c2ccncc2S(=O)(=O)N2CCOCC2)CC1,5.83
14,O=C(Nc1nnc(-c2ccc(Cl)s2)o1)C1CC1,2.8
15,CCCNC(=O)Cn1cnc2sc(C(=O)N3CCN(Cc4ccc5c(c4)OCO5)CC3)c(C)c2c1=O,3.66
16,COc1ccc(C(=O)Nc2cccnc2)cc1OC,2.67
17,CCOc1ccc(CNC(=O)CCn2c(=O)oc3ccccc32)cc1,3.4
18,N#Cc1c(-c2ccco2)cc(C2CC2)nc1SCC(=O)c1ccccc1,5.22
19,CCc1ccc(CN(C)C(=O)CCc2nnc(-c3ccc(-c4ccccc4)cc3)o2)nc1,-3.31 (active)
20,COc1ccc2c(c1OC)C(=O)OC2,0.33
21,C#CCOCCOCCOCCNc1nc(N2CCN(C(=O)[C@H](CCCCN)n3cc(CCCC)nn3)CC2)nc(N2CCN(C(=O)[C@H](CCCCN)n3cc(CCCC)nn3)CC2)n1,-4.64 (active)
22,COC(=O)c1cc(NC(=O)c2cccc(Cl)c2)c(=O)oc1/C=C/Nc1cc(C)cc(C)c1,14.9
23,Cc1cccc(OCCCCCn2ccnc2)c1C,-4.58 (active)
24,CC(=O)N1CCc2cc(Br)cc(S(=O)(=O)CCC(=O)Nc3c(C)n(C)n(-c4ccccc4)c3=O)c21,2.32

row,SMILES,z-score
1,COc1ccc(-c2nn(-c3ccccc3)cc2/C=C(\C#N)S(=O)(=O)c2ccccc2)cc1OC,-4.08 (active)
2,CC(NC(=O)/C(C#N)=C1\N=C(NC(=O)c2cccs2)c2ccccc21)c1ccccc1 (stereo unspecified),3.96
3,COc1cccc2sc(NNC(=O)C3=COCCO3)nc12,5.68
4,Cc1c(C(=O)NCc2cccnc2)oc2ccc(S(=O)(=O)N3CCCCCC3)cc12,-5.16 (active)
5,Cc1ccc(S(=O)(=O)NCc2ccncc2)c(C)c1C,-6.46 (active)
6,COc1ccccc1C(c1nnnn1Cc1ccccc1)N1CCN(c2nc3ccccc3s2)CC1 (stereo unspecified),-5.06 (active)
7,COc1ccc(C2/C=C\CN(S(=O)(=O)c3cccc4cccnc34)CC(=O)N2Cc2ccc(F)cc2)cc1 (stereo unspecified),7.49
8,COC(=O)c1[nH]c2ccc(F)cc2c1NC(=O)CCN1CCN(Cc2ccc3c(c2)OCO3)CC1,-3.4 (active)
9,CCOC(=O)C1=C(c2ccccc2)NC(N)=NC1c1ccc(OCc2ccc(Cl)cc2)c(OC)c1 (stereo unspecified),-3.43 (active)
10,Cc1nn(C)c(C)c1NC(=O)CSc1nnc(C)n1-c1ccccc1,0.56
11,CCCS(=O)(=O)N1CCN(Cc2ccccc2C(F)(F)F)CC1,-0.28
12,CCN(CC)CCCC(C)Nc1c2ccc(Cl)cc2nc2ccc(OC)cc12 (stereo unspecified),12.4
13,O=C1S/C(=C/c2ccc(N3CCOCC3)o2)C(=O)N1Cc1ccc(F)cc1,11.4
14,Cc1sc2ncnc(NCCCn3ccnc3)c2c1C,-3.16 (active)
15,COC(=O)c1sc2nc(-c3ccccc3)nc(N3CCN(C)CC3)c2c1C,-4.28 (active)
16,Cc1ccc(NC(=O)CCl)c(C)c1,3.51
17,O=C(Nc1ccc(N2CCCCC2)cc1)c1cccnc1,3.44
18,Cc1nc2c(c(=O)n1Cc1ccccc1Cl)c1nc3ccccc3nc1n2Cc1ccco1,-5.21 (active)
19,Cc1nc2ccccn2c1C(=O)NCc1ccc2c(c1)OCO2,-5.57 (active)
20,CCOC(=O)CC1C(=O)NCCN1c1nc2ccc(C)cn2c(=O)c1/C=C1\SC(=S)N(CC(C)C)C1=O (stereo unspecified),10.8
21,N#C/C(C(=O)c1ccccc1)=C1/SC=C(N)N1c1ccccc1,5.96
22,COC(=O)c1cc2occc2n1Cc1c(F)cccc1Cl,3.08
23,C/C(=N\NC(=O)c1cccc(N/N=C(\C)c2cc(O)ccc2O)c1)c1cc(O)ccc1O,-4.19 (active)
24,CCCCCn1c(=O)c(-c2nc3ccccc3[nH]2)c(O)c2ccccc21,-5.3 (active)

row,SMILES,z-score
1,Cc1cccc(NC(=O)CCNS(=O)(=O)c2cccc3nonc23)c1,0.73
2,C=CCn1c(/N=C/c2ccc3c(c2)OCO3)nc2ccccc21,0.8
3,C=CCNC(=S)NNC(=O)c1ccc(OCCCC)cc1,0.58
4,Cc1nc2ccccn2c1-c1csc(NCc2ccco2)n1,-9.7 (active)
5,COc1ccc(-c2n(Cc3ccccc3)c3ccccc3[n+]2Cc2ccccc2)cc1,-8.43 (active)
6,CCOc1cc(/C=N/Nc2nc3ccccc3[nH]2)cc(Br)c1OCC(=O)N(C)C,-3.72 (active)
7,CC(C)(C)NS(=O)(=O)c1ccc(CCC(=O)NCc2ccc3c(c2)OCO3)cc1,0.89
8,COC(=O)c1[nH]c2ccc(C)cc2c1NC(=O)CCN1CCN(Cc2ccc3c(c2)OCO3)CC1,-3.87 (active)
9,Cc1cc(/C=C2\NC(=S)N(C)C2=O)ccc1N1CCCC1,14.3
10,COc1ccc(C(=O)Nn2cnnc2)cc1OC,4.36
11,N=c1oc2c3c4c(cc2cc1C(=O)Nc1ccccc1)CCCN4CCC3,18
12,O=C1c2cccnc2C(=O)N1Cc1ccco1,2.51
13,COc1cc([C@@H]2[C@H]3CN(C)CC=C3C(C#N)=C(N)C2(C#N)C#N)cc2c1OCO2,5.23
14,CC(=O)NCCN=C(C)c1sc2ccccc2c1O,-3.06 (active)
15,CCc1c(C(=O)NC2CCCCC2)[nH]c(C)c1C(C)=O,3.85
16,CCCCN(C)C1=CC2=CC(=C(C#N)C#N)CCC2CC1 (stereo unspecified),16
17,COc1ccc(N2C(=O)CCC(C(=O)NCCCN3CCC(C)CC3)C2c2ccc(OC)c(OC)c2)cc1 (stereo unspecified),4.36
18,CCCN1C(=O)/C(=C/c2c(N3CCNC(=O)C3CC(=O)OCC)nc3c(C)cccn3c2=O)SC1=S (stereo unspecified),12.1
19,COc1ccc(-n2c(C)cc(C(=O)CSc3nn4c(=O)c(C(C)(C)C)nnc4s3)c2C)cc1,-4.21 (active)
20,COc1cc(OC)cc(C(=O)N2CCC(N3CCCCCC3)CC2)c1,1.84
21,Cc1cccn2c(=O)c(/C=C3\SC(=S)N(CC(C)C)C3=O)c(NCCCOC(C)C)nc12,12.1
22,N#C/C(=C\C1=C(N2CCOCC2)C(=C/c2cccc([N+](=O)[O-])c2)/CC1)C(=O)Nc1ccccc1F,3.07
23,CCOC(=O)c1c(NC(=O)c2ccccc2)sc2c1CCc1ccccc1-2,-5.18 (active)
24,COc1ccccc1N/C(N)=N/c1nc(C(F)(F)F)cc(=O)[nH]1,3.34

row,SMILES,z-score
1,O=C(NN=C1CCN(Cc2ccccc2)CC1)c1cccc(S(=O)(=O)Nc2ccccc2Cl)c1,3.03
2,COc1ccc(NC(=O)CSc2ncccc2C(=O)OC(C)C)cc1OC,-5.26 (active)
3,COc1ccc(C2C(C(=O)N3CCOCC3)CCC(=O)N2c2ccc(OC)cc2)cc1 (stereo unspecified),3.73
4,CCOc1ccc(C2C(C(=O)O)c3ccccc3C(=O)N2CCN2CCOCC2)cc1 (stereo unspecified),4.94
5,Cc1csc(NC(=O)CN(C)S(=O)(=O)c2cccc3cccnc23)n1,3.05
6,CC(NC(=O)/C(C#N)=C1\N=C(NC(=O)c2ccco2)c2ccccc21)c1ccccc1 (stereo unspecified),3.68
7,Cc1ccccc1NC(=O)/C(=C\c1cccs1)NC(=O)c1ccco1,-5.39 (active)
8,COc1cccc(OCCOc2cccc(/C=N/n3cnnc3)c2)c1,-5.3 (active)
9,O=C(Nn1c(-c2ccccc2)nc2ccccc2c1=O)c1ccco1,-0.06
10,Cc1cc(C)cc(NC(=O)/C=C/c2ccc([N+](=O)[O-])s2)c1,5.99
11,CCC(C)NS(=O)(=O)c1ccc(NC(=O)Cc2ccc(OC)cc2)cc1 (stereo unspecified),-3.19 (active)
12,COc1ccc2c(c1)NC(c1ccc(N(C)C)cc1)c1cccn1-2 (stereo unspecified),12
13,COCc1c(C(=O)OCC(=O)c2c(N)n(CC(C)C)c(=O)n(C)c2=O)oc2ccccc12,-4.37 (active)
14,Cc1cc(N2CCOCC2)ccc1/C=C1/SC(=O)NC1=O,1.71
15,CCOC(=O)c1cc2c(ccn2C)n1CC(=O)N1CCC(Cc2ccccc2)CC1,-3.62 (active)
16,Cc1ccc(C)c(NC(=O)C(C)CC2COCCO2)c1 (stereo unspecified),3.45
17,Cc1cc(/C=C2/C(=O)N(C)C(=S)N2C)ccc1N1CCCC1,15.4
18,CC(C)NC(=O)/C(C#N)=C/c1ccc(N(C)C)o1,9.4
19,Cc1ccccc1-n1c(=O)c2ccccc2n(CC(=O)NCc2ccco2)c1=O,3.06
20,O=C(NCc1ccc(F)cc1)C1CCCN(S(=O)(=O)c2cccnc2)C1 (stereo unspecified),3.46
21,COc1cccc(-n2nnc3c(=O)n(CC(=O)OCc4ccccc4)cnc32)c1,1.01
22,Cc1cccc2cc3c(N)c(C(=O)N4CCc5ccccc54)sc3nc12,4.42
23,CC1CC(C)(C)Nc2ccc(N=O)cc21 (stereo unspecified),4.12
24,Fc1ccc(C2NCCn3cccc32)cc1 (stereo unspecified),3.94

# — PubChem BioAssay AID1628 (Sanford-Burnham Center for Chemical Genomics, 2009)
